Laboratory results as given in PubChem BioAssay (NCI).
About 83,000 compounds went through this panel and 20% of them were active in at least one assay; those are over-represented in the sample as a whole.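 Activity criterion: percent growth below 10, measured after cells in 96-well plates were exposed to a single compound concentration for 48 hours.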 Calls of active or inactive are those of the source.

What follows are compounds tested on HL-60(TB) leukemia (assay: NCI-60 one-dose screen, 48 h (100 = growth as untreated, 0 = no growth, -100 = all killed)). Conditions: 10 µM unless noted.

Question: O=C(NCCN1CCC(O)CC1)c1cc2c(o1)C(=O)c1ccccc1C2=O was tested. Which growth did it give?
Answer: The growth was -13.9% (active).

Question: How did the growth turn out when COc1ccc(/C=C/C(=O)c2ccc(NC(=O)CSc3nnc(-c4cc(-c5ccccc5)nc5ccccc45)n3-c3ccccc3)cc2)cc1 was run?
Answer: Its growth is 95.9% (inactive).

Question: How did the growth turn out when Cc1cc2cc3c(=O)[nH]c(=O)cc-3n(CC(O)C(O)C(O)CO)c2cc1C (centres undefined) was run?
Answer: Its growth is 102% (inactive).

Question: With Clc1ccc2c(c1)N(c1ncnc3ccc(-c4cnc5[nH]ccc5c4)cc13)CC2 as the compound, how does the growth read?
Answer: The growth was 16.3% (inactive).

Question: How did the growth turn out when Cn1cc(-c2csc(-c3cn(C(=O)OC(C)(C)C)c4ccccc34)n2)c2ccnc(Cl)c21 was run?
Answer: The growth was 67.5% (inactive).

Question: How did the growth turn out when COc1cccc(-c2nc3cc(NC(=O)c4ccc(Cl)c(C#N)c4)ccc3o2)c1 was run?
Answer: The growth was 100% (inactive).

Question: How did the growth turn out when O=c1nc2oc3ccc4ccccc4c3cc-2s1 was run?
Answer: Its growth is -29.2% (active).

Question: O=[N+]([O-])c1ccc2ncccc2c1Cl was tested. Which growth did it give?
Answer: Its growth is 11.6% (inactive).

Question: Which growth does the source give for CC1=C2[C@@H](CC1)[C@]1(C)O[C@@](C3CCNCC3)(C[C@H]1OC(=O)CO)[C@H]2OC(=O)/C=C/c1ccccc1 here?
Answer: Its growth is 97.1% (inactive).

Question: For COc1ccc(-n2c(=O)c3ccccc3n(Cc3ccc(C(=O)NO)cc3)c2=O)cc1, which growth is on record?
Answer: The growth was -4.17% (active).

Question: Which growth does the source give for CC1CN(C2CCCCC2)C(=O)NC1=O (centres undefined) here?
Answer: The growth was 75.8% (inactive).

Question: For COc1c(C2CC(=O)Nc3c2cnn3Cc2ccco2)cc2c(c1OC)OCO2 (centres undefined), which growth is on record?
Answer: Its growth is -25.8% (active).

Question: How did the growth turn out when CNc1nc2c(s1)C(c1cccc(F)c1)CC(=O)N2 (centres undefined) was run?
Answer: The growth was 97.5% (inactive).

Question: Which growth does the source give for CS(=O)(=O)Nc1cc(-c2ccc3ncnc(Nc4ccc(OCc5ccccn5)c(Cl)c4)c3c2)cnc1Cl here?
Answer: The growth was 4.82% (active).

Question: How did the growth turn out when O=C(N/N=C/C[C@@H]1[C@@H](/C=C/[C@@H](O)COc2cccc(Cl)c2)[C@H](O)C[C@@H]1O)c1ccncc1 was run?
Answer: The growth was 87.5% (inactive).

Question: COc1cccc(Nc2nc(SC)nc(-c3cccc([N+](=O)[O-])c3)c2C#N)c1 was tested. Which growth did it give?
Answer: The growth was 112% (inactive).

Question: How did the growth turn out when Clc1ccc(C2CC(c3cccc(Nc4ccncc4)c3)=NN2c2ccccc2)cc1 (centres undefined) was run?
Answer: The growth was -38.6% (active).

Question: O=C(Nc1ccc(-n2cc(-c3ccncc3)c(-c3ccc(Cl)c(O)c3)n2)cc1)N1CCOCC1 was tested. Which growth did it give?
Answer: Its growth is 108% (inactive).

Question: Which growth does the source give for COC(=O)[C@]1(C)CCC[C@]2(C)[C@H]3C[C@@H]4[C@H]5[C@@H]6CC/C(=N\OCC/C(N)=N/O)[C@H]5[C@@]3(CC[C@H]21)CC4(C(C)C)O6 here?
Answer: Its growth is 30.6% (inactive).

Question: With COc1cc2nc(-c3ccc(Cl)cc3)cc(OCCCN3CCCCC3)c2cc1OC as the compound, how does the growth read?
Answer: The growth was 29.6% (inactive).

Question: With COc1ccc(C(=O)O)cc1.[Ag] as the compound, how does the growth read?
Answer: Its growth is -46% (active).

Question: How did the growth turn out when O=C(Nc1ccccn1)[C@H](O)[C@@H](O)C(=O)N1CCOCC1 was run?
Answer: Its growth is 116% (inactive).

Question: O=C(Nc1ccc(Oc2ccc(F)cc2)c(Cl)c1)c1cccnc1 was tested. Which growth did it give?
Answer: Its growth is 83.2% (inactive).

Question: Which growth does the source give for CSc1nc2sc3c(c2c(=O)n1-c1ccc(C(C)C)cc1)CCC(=O)C3 here?
Answer: The growth was 6.88% (active).
